Rows were chosen to be rich in hits. Some 3.5% of all compounds tested hit in one or more screens of this group.
GPR151 activ: human GPR151 activation; Q8TDV0; PathHunter beta-arrestin GPR151 cells, luminescence; activation, % at 11.2 µM; hit rate 1% among 650,000; AID 1508602; in the data active means activation above about 4.9%
TEAD-YAP block: TEAD-YAP interaction inhibition. HEK-TIYL cells, TEAD-Gal4/YAP UAS-luciferase luminescence. inhibition, % at 9.12 µM. hit rate 1.4% among 640,000. AID 1259422; in the data active means inhibition above about 32%
FBW7 activator: activators of human E3 ligase FBW7; Q969H0; AlphaScreen FBW7–phospho-cyclin E peptide binding, activator screen; normalized activity (activation), % at 26.1 µM; hit rate 0.13% among 650,000; AID 1259310; in the data active means normalized activity above about 1.9%;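 further: purified mutant Fbw7 with reduced substrate affinity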
Target sequence (Q969H0 whole entry, looked up): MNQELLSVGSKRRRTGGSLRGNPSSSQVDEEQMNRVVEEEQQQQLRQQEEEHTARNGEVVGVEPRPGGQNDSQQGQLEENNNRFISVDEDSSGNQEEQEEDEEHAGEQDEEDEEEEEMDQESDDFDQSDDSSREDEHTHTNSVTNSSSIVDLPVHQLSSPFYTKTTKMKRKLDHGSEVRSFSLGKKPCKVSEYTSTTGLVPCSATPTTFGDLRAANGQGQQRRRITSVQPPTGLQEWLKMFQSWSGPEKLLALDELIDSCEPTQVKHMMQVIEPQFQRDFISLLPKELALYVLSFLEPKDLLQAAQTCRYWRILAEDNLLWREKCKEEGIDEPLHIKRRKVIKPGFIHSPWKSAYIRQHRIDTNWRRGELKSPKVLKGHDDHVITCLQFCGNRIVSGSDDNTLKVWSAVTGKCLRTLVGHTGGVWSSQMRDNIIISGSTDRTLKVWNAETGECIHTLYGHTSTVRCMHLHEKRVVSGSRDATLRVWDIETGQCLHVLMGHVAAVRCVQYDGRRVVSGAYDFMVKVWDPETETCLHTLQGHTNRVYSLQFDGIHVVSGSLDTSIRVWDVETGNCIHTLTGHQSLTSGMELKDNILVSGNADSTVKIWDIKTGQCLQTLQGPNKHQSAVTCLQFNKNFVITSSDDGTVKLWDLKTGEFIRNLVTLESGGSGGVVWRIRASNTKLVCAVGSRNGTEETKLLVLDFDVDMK
MITF primary: inhibitors of human MITF | AlphaScreen MITF homodimerization, bead proximity signal | inhibition, % at 2.6 µM | hit rate 0.91% among 650,000 | AID 1259374; in the data active means inhibition above about 50%
Each line names hits and unclear results; the compound was inactive in the other large screens.

Cc1ccc(/C=C/C(=O)Nc2sccc2C(N)=O)o1	none
Cc1ccc(-c2nc(-c3cccs3)no2)cc1[N+](=O)[O-]	none
Oc1c(CN2CCOCC2)cc(COCc2ccccc2)c2cccnc12	TEAD-YAP block 74, MITF primary 86
COc1ccc(-c2cc(-c3ccccc3)c(C#N)c(S(C)=O)n2)cc1 (stereo not given)	TEAD-YAP block 53
COc1cccc(Cc2nc3c(OC)cc(-c4cn[nH]c4)cc3c(=O)[nH]2)c1	none
O=c1c2cnn(-c3ccccc3)c2nnn1Cc1cccnc1	FBW7 activator 1.9
CCOc1ccc(/C=C(/C#N)c2nc(-c3ccc(Br)cc3)cs2)c(OCC)c1	none
CCOc1ccc(/C=C2\SC(=S)N(CCCC(=O)O)C2=O)cc1	TEAD-YAP block 79.2
Oc1ccc(N=Cc2sc3ccccc3c2O)cc1	none
O=C(Cn1cnc2ccccc21)NCc1cccc(Oc2ccc(F)cc2)c1	TEAD-YAP block 62
COc1ccc(C(=O)Nc2cc(C)c(C)s2)cc1	TEAD-YAP block 34
CCN1/C(=C/c2cc[n+](C)cc2)C=Cc2cc(C)ccc21	TEAD-YAP block 81
NC(=O)c1c(NC(=O)CCl)sc2c1CCC2	TEAD-YAP block 61
Clc1ccc(-n2ncc3c(Nc4ccc(Br)cc4)ncnc32)cc1	TEAD-YAP block 42
COCc1cc(C)nc(SCC(=O)Nc2cc(Br)cc3cccnc23)c1C#N	none
Cc1nc(NCc2ccc(F)cc2)c2c(C)c(C)sc2n1	TEAD-YAP block 34.8
COc1cc(Br)c(/C=C2\C(=O)N(c3ccccc3)N=C2C)cc1OC	none
CCOc1ccc(OCC)c(C2C(C#N)=C(N)Oc3[nH]c(=O)[nH]c(=O)c32)c1 (stereo not given)	none
COc1ccc(CSc2n[nH]c(C)n2)cc1	TEAD-YAP block 64.3
Cc1nc(NC(=O)c2sc3ccccc3c2Cl)sc1C	TEAD-YAP block 87
COc1cc(Nc2nc(Nc3cnccn3)nc3c2ncn3-c2ccsc2)cc(OC)c1OC	TEAD-YAP block 38
CC(=O)c1ccc(N2CCN(C(=O)c3ccc4c(c3)OCCO4)CC2)cc1	none
Cc1cc(C(=O)O)ccc1N/C=C/C(=O)c1cccs1	TEAD-YAP block 46
CN(C)c1ccc(Nc2c([N+](=O)[O-])c(=O)oc3ccccc23)cc1	TEAD-YAP block 53
COc1ccc(NC(=O)c2cc(-c3ccco3)on2)cc1OC	none
O=C(CSc1n[nH]c(-c2ccccc2)n1)Nc1cccc2ccccc12	TEAD-YAP block 53
COC(=O)c1ccc(C2Nc3ccc4ncccc4c3C3=C2C(=O)CCC3)cc1OC (stereo not given)	TEAD-YAP block 59
CCCOc1ccc(OCCCNC(C)CC)cc1 (stereo not given)	none
CCC(=O)Nc1sc2c(c1C(N)=O)CCC2	none
CN(C)c1c(C(=O)N2CC(=O)Nc3ccccc32)cc([N+](=O)[O-])cc1[N+](=O)[O-]	none
O=C(Nc1ccc(Oc2cccnc2)cc1)C1CCN(Cc2cc3ccccc3o2)CC1	TEAD-YAP block 44
O=C(Nc1cccc2ncccc12)c1ccc(N2CCCCC2)c([N+](=O)[O-])c1	TEAD-YAP block 32
COCCNCCCCOc1cc(C)ccc1C(C)(C)C	none
Clc1cnc(Nc2ccc(-n3cnc(N4CCOCC4)n3)cc2)nc1-c1cn[nH]c1	TEAD-YAP block 55
COc1cccc(NC(=O)c2cc(S(=O)(=O)NC3CCCC(C)C3C)ccc2F)c1 (stereo not given)	none
Oc1ccc(C2CC(c3c(O)ccc4ccccc34)=NN2)cc1 (stereo not given)	TEAD-YAP block 88
COc1cc2nc(CN3CCN(c4ccccc4F)CC3)[nH]c(=O)c2cc1OC	TEAD-YAP block 47.9
COc1ccc(/C=C/C(=O)Nc2sc3c(c2C(N)=O)CCCCC3)cc1	none
COC(=O)COc1ccc(S(=O)(=O)NCCc2ccccc2)cc1Cl	none
C/C(=N\Nc1nc2ccccc2[nH]1)c1ccccc1Cl	none
COc1ccc(C(=O)Nn2c(SCc3ccc(Cl)cc3)nc3ccccc3c2=O)cc1	none
O=C(O)CNC(=O)c1cc2c3c(c1)C1C=CCC1C(c1ccc(F)cc1)N3CC1CC=CC21 (stereo not given)	MITF primary 73.3
CC[C@@H](Cn1nc(-c2cccs2)ccc1=O)NC(=O)c1cccs1	none
O=C(NNC(=S)NCC1CCCO1)C(Sc1ccccc1)c1ccccc1 (stereo not given)	FBW7 activator 2.2
COc1cc(OC)cc(C(=O)Nc2ccc(S(=O)(=O)Nc3nccc(C)n3)cc2)c1	FBW7 activator 2.0
CC(=O)C(C(C)=O)C1=C(Cl)C(=O)C(=O)c2ccccc21	TEAD-YAP block 84
COC(=O)c1c(NC(=O)c2cccnc2Cl)sc2c1CCCCC2	none
CCOCCCNc1nc2ccccc2n2nnnc12	none
COc1ccc2nc(N3CCCCC3)sc2c1	TEAD-YAP block 61
O=C1c2ccccc2C(=O)c2cc(S(=O)(=O)O)c(O)cc21	MITF primary 64.5
COc1cccc(C(=O)N(CCN(C(=O)c2cccc(OC)c2)c2ccccc2C)c2ccccc2C)c1	none
CC(C)Cn1cc(C(=O)NCCCN2CCCC2)c2c3ccccc3n(C)c2c1=O	none
COc1ccccc1N1CCN(c2nc(NCCO)c3cnn(C)c3n2)CC1	TEAD-YAP block 36
Cc1ccc(S(=O)(=O)NNC2=NS(=O)(=O)c3ccccc32)c(C)c1	none
CCN(CC)C(=O)c1cn(CCC#N)nc1-c1ccc(F)cc1	FBW7 activator 2.1
COc1cc([N+](=O)[O-])cc(/C=N/NC(=O)c2cc(-c3ccccc3)n[nH]2)c1O	none
Cc1c(C)n(CC(O)CNc2ccc(I)cc2)c2ccccc12 (stereo not given)	none
NNC(=O)/C(=C\c1ccccc1)NC(=O)c1ccccc1	none
CCc1ccccc1N(CC)C(=O)Cc1c(C(=O)O)n(CC)c2ccccc12	none
CCCn1c(SCC(=O)NCC(=O)OCC)nnc1C(C)C	none
c1ccc(-n2cnc3c(Nc4ccc(N5CCOCC5)cc4)nc(Nc4nccc5ccccc45)nc32)cc1	TEAD-YAP block 43.4
Oc1ccc(-c2cnn3ccc(NCc4cccnc4)nc23)cc1	TEAD-YAP block 34.7
O=CN1CCN(Cc2ccc(Cl)cc2)CC1	none
CC1C(=O)NN=C1C(=O)N/N=C\c1cccc(O)c1 (stereo not given)	none
Cc1ccccc1CN1CCC(C2(CCC(C)C)NC(=O)NC2=O)CC1 (stereo not given)	none
COc1ccc2cc(CCNS(C)(=O)=O)c(=O)[nH]c2c1	none
O=C(N/N=C/c1cc2ccccc2cc1O)c1ccncc1	TEAD-YAP block 88, MITF primary 54
CC(C)N1CCC(N2CCN(Cc3cccc(OCCO)c3)CC2CCO)CC1 (stereo not given)	none
CCOc1cc(/C=C2\N=C(c3cccc(C)c3)OC2=O)ccc1OC(C)=O	none

High-throughput results from PubChem.
